Compounds without any hit were thinned out: in the full panel of roughly 79,000, 15% have a hit. Calls of active or inactive are those of the source. Cut-off read from the data, not from the text of the source: active = growth inhibition above about 70%; inactive = the rest.
What was measured:
[1] = NCI Yeast Anticancer Drug Screen. Data for the wt1 strain (AID 149);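 note: 0% = growth of vehicle-treated wt1 cultures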; settings: S. cerevisiae wt1 strain (SPY 50644) growth inhibition, active compounds read high
Procedure, shortened: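 Using yeast strain wt1, compound-induced growth inhibition was determined against vehicle-treated cultures.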

[2] = NCI Yeast Anticancer Drug Screen. Data for the rad50EPP+ strain (AID 151);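 note: 0% = growth of vehicle-treated control cultures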; settings: S. cerevisiae rad50 mutant strain, active compounds read high
Procedure, shortened: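 Strain rad50EPP+; compound exposure; % growth inhibition vs vehicle.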

[3] = NCI Yeast Anticancer Drug Screen. Data for the mgt1 strain (AID 153); settings: S. cerevisiae mgt1 mutant growth inhibition, active compounds read high
Procedure, shortened: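 Read-out: yeast growth inhibition vs vehicle control. Strain mgt1, drawn from a panel altered in DNA damage repair or cell cycle control.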

[4] = NCI Yeast Anticancer Drug Screen. Data for the rad50 strain (AID 155);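 note: 0% = growth of vehicle-only cultures of the same strain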; settings: S. cerevisiae rad50 strain growth inhibition, active compounds read high
Procedure, shortened: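 Relative growth inhibition (compound vs vehicle) was measured in yeast with a defined repair-gene alteration.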

[5] = NCI Yeast Anticancer Drug Screen. Data for the mec2-1 strain (AID 157); settings: S. cerevisiae mec2-1 strain, active compounds read high
Procedure, shortened: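 Cells of the genetically defined mec2-1 yeast strain are incubated with test compound. Inhibition of growth is calculated against vehicle-treated controls.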

[6] = NCI Yeast Anticancer Drug Screen. Data for the rad14 strain (AID 159);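 note: 0% = growth of vehicle-treated control cultures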; settings: S. cerevisiae rad14 strain growth inhibition, active compounds read high
Procedure, shortened: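 Screen for anticancer potential: a yeast strain altered in DNA damage repair is grown with compound, and reduced growth is quantified against vehicle controls.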

[7] = NCI Yeast Anticancer Drug Screen. Data for the sgs1 mgt1 strain (AID 161);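 note: 0% = growth of cultures given vehicle only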; settings: S. cerevisiae sgs1 mgt1 strain, active compounds read high
Procedure, shortened: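 Mutant yeast exposed to compound; growth scored against vehicle-only wells.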

[8] = NCI Yeast Anticancer Drug Screen. Data for the CLN2oe strain (AID 163);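 note: 0% = growth of vehicle-only control cultures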; settings: S. cerevisiae CLN2oe strain, active compounds read high
Procedure, shortened: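 Strain altered in cell-cycle control, incubated with compound; growth compared to solvent-treated controls.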

[9] = NCI Yeast Anticancer Drug Screen. Data for the cln2 rad14 strain (AID 165);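 note: 0% = growth equal to vehicle treated cultures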; settings: S. cerevisiae cln2 rad14 strain, active compounds read high
Procedure, shortened: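 The screen exposed genetically defined yeast (cln2 rad14) to test compounds and scored growth inhibition relative to vehicle-treated controls.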

[10] = NCI Yeast Anticancer Drug Screen. Data for the bub3 strain (AID 167); settings: S. cerevisiae bub3 mutant strain, active compounds read high
Procedure, shortened: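 Screening used yeast with an engineered genetic alteration affecting cell cycle control. Compound-exposed cultures were compared with vehicle cultures, and reduced growth was taken as inhibition.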

[11] = NCI Yeast Anticancer Drug Screen. Data for the wt2 strain (AID 169);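 note: 0% = growth of vehicle-treated yeast cultures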; settings: S. cerevisiae wt2 strain growth inhibition, active compounds read high
Procedure, shortened: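 Steps: yeast strain treated with compound; growth recorded; inhibition calculated relative to cultures given vehicle alone.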

[12] = NCI Yeast Anticancer Drug Screen. Data for the mlh1 strain (AID 171);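 note: 0% = growth of vehicle-treated control cultures of the same strain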; settings: S. cerevisiae mlh1 strain growth inhibition, active compounds read high
Procedure, shortened: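 Yeast screen: mutant strain plus compound, growth scored against vehicle control wells.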

[13] = NCI Yeast Anticancer Drug Screen. Data for the sgs1 strain (AID 173);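 note: 0% = growth of vehicle-only control cultures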; settings: S. cerevisiae sgs1 mutant, active compounds read high
Procedure, shortened: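 Inhibition of yeast growth served as the measure. The mutant strain was treated with each compound, and growth was normalised to cultures receiving vehicle alone.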

[14] = NCI Yeast Anticancer Drug Screen. Data for the mlh1 rad18 strain (AID 175); settings: S. cerevisiae mlh1 rad18 strain growth inhibition, active compounds read high
Procedure, shortened: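 Compound-treated yeast growth, normalised to vehicle controls. Strain bears defined DNA repair mutations.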

[15] = NCI Yeast Anticancer Drug Screen. Data for the rad18 strain (AID 177); settings: S. cerevisiae rad18 mutant growth inhibition, active compounds read high
Procedure, shortened: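 Inhibition values reflect reduced yeast growth compared with vehicle-treated controls, using a strain engineered with a DNA damage repair defect.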

[16] = NCI Yeast Anticancer Drug Screen. Data for the rad52 strain (AID 147);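 note: 0% = growth of vehicle-treated control cultures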; settings: S. cerevisiae rad52 mutant growth inhibition, active compounds read high
Procedure, shortened: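 Genetically altered yeast (DNA damage repair defect) treated with compound; inhibition calculated relative to vehicle.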

[17] = at 5.0 µM (retest, dose inferred, filed as 0.5)
[18] = at 50.0 µM (retest, dose inferred, filed as 5.0)

Measured: growth inhibition

Cc1ccccc1C1=C(CC(=O)O)c2ccccc2CC1C (stereo unspecified)
active: [1]; at 33.0 µM 96% | [1]; at 100.0 µM 96% | [3]; at 33.0 µM 95% | [3]; at 100.0 µM 99% | [4]; at 33.0 µM 97% | [4]; at 50.0 µM 98.9% | [4]; at 100.0 µM 99% | [5]; at 33.0 µM 95% | [5]; at 50.0 µM 99.7% | [5]; at 100.0 µM 99% | [6]; at 33.0 µM 98% | [6]; at 100.0 µM 99% | [7]; at 50.0 µM 99.6% | [8]; at 33.0 µM 97% | [8]; at 100.0 µM 98% | [9]; at 50.0 µM 99.4% | [10]; at 33.0 µM 93% | [10]; at 50.0 µM 99% | [10]; at 100.0 µM 99% | [11]; at 33.0 µM 97% | [11]; at 100.0 µM 98% | [12]; at 33.0 µM 96% | [12]; at 100.0 µM 99% | [13]; at 33.0 µM 98% | [13]; at 100.0 µM 99% | [14]; at 50.0 µM 99.5% | [15]; at 33.0 µM 96% | [15]; at 100.0 µM 99%
inactive: [1]; at 1.2 µM 4% | [1]; at 3.7 µM 8% | [1]; at 11.0 µM 29% | [2]; at 1.2 µM -1% | [2]; at 3.7 µM 2% | [2]; at 11.0 µM 6% | [2]; at 33.0 µM 10% | [2]; at 100.0 µM 49% | [3]; at 1.2 µM 9% | [3]; at 3.7 µM 11% | [3]; at 11.0 µM 22% | [4]; at 1.2 µM 6% | [4]; at 3.7 µM 10% | [4]; [17] 6% | [4]; at 11.0 µM 45% | [4]; [18] 10% | [5]; at 1.2 µM 9% | [5]; at 3.7 µM 20% | [5]; [17] 10% | [5]; at 11.0 µM 49% | [5]; [18] 6% | [6]; at 1.2 µM 6% | [6]; at 3.7 µM 11% | [6]; at 11.0 µM 29% | [7]; [17] 2% | [7]; [18] 20% | [8]; at 1.2 µM 10% | [8]; at 3.7 µM 15% | [8]; at 11.0 µM 57% | [9]; [17] -13% | [9]; [18] 28% | [10]; at 1.2 µM 11% | [10]; at 3.7 µM 9% | [10]; [17] -4% | [10]; at 11.0 µM 26% | [10]; [18] 1% | [11]; at 1.2 µM 5% | [11]; at 3.7 µM 7% | [11]; at 11.0 µM 37% | [12]; at 1.2 µM 6% | [12]; at 3.7 µM 12% | [12]; at 11.0 µM 32% | [13]; at 1.2 µM 5% | [13]; at 3.7 µM 10% | [13]; at 11.0 µM 40% | [14]; [17] 14% | [14]; [18] 50% | [15]; at 1.2 µM 4% | [15]; at 3.7 µM 10% | [15]; at 11.0 µM 38%

Cc1cc(NCCCN(C)C)c2ccc3c(ccc4c(NCCCN(C)C)cc(C)nc43)c2n1
inactive: [16]; at 1.2 µM 6% | [16]; at 3.7 µM 21% | [16]; at 11.0 µM 17% | [16]; at 33.0 µM 19% | [16]; at 100.0 µM 47% | [1]; at 1.2 µM 22% | [1]; at 3.7 µM 18% | [1]; at 11.0 µM 15% | [1]; at 33.0 µM 9% | [1]; at 100.0 µM 27% | [2]; at 1.2 µM 6% | [2]; at 3.7 µM 6% | [2]; at 11.0 µM 11% | [2]; at 33.0 µM -26% | [2]; at 100.0 µM 22% | [4]; at 1.2 µM 21% | [4]; at 3.7 µM 17% | [4]; [17] 11% | [4]; at 11.0 µM 17% | [4]; at 33.0 µM 21% | [4]; at 50.0 µM 55.9% | [4]; at 100.0 µM 59% | [5]; at 1.2 µM 7% | [5]; at 3.7 µM 15% | [5]; [17] 5% | [5]; at 11.0 µM 11% | [5]; at 33.0 µM 12% | [5]; [18] 31% | [5]; at 50.0 µM 25.6% | [5]; at 100.0 µM 35% | [6]; at 1.2 µM 2% | [6]; at 3.7 µM 3% | [6]; at 11.0 µM 15% | [6]; at 33.0 µM 22% | [6]; at 100.0 µM 58% | [7]; [17] 7% | [7]; at 50.0 µM 18.6% | [8]; at 1.2 µM -7% | [8]; at 3.7 µM -4% | [8]; at 11.0 µM -1% | [8]; at 33.0 µM 17% | [8]; at 100.0 µM 52% | [9]; [17] 8% | [9]; [18] 57% | [9]; at 50.0 µM 19.1% | [10]; at 1.2 µM 1% | [10]; at 3.7 µM 11% | [10]; [17] 1% | [10]; at 11.0 µM 9% | [10]; at 33.0 µM 5% | [10]; [18] 31% | [10]; at 50.0 µM 11.3% | [10]; at 100.0 µM 22% | [11]; at 1.2 µM -57% | [11]; at 3.7 µM -39% | [11]; at 11.0 µM -63% | [11]; at 33.0 µM -40% | [11]; at 100.0 µM 25% | [12]; at 1.2 µM 15% | [12]; at 3.7 µM 18% | [12]; at 11.0 µM 23% | [12]; at 33.0 µM 25% | [12]; at 100.0 µM 37% | [13]; at 1.2 µM 3% | [13]; at 3.7 µM 10% | [13]; at 11.0 µM 7% | [13]; at 33.0 µM 8% | [13]; at 100.0 µM 46% | [14]; [17] 10% | [14]; at 50.0 µM 9.8% | [15]; at 1.2 µM 10% | [15]; at 3.7 µM 4% | [15]; at 11.0 µM 2% | [15]; at 33.0 µM -8% | [15]; at 100.0 µM 34%
active: [4]; [18] 90% | [7]; [18] 81% | [14]; [18] 85%
